Measurements from the supplement of paper PMC11732987, “Enantioselective OTUD7B fragment discovery through chemoproteomics screening and high-throughput optimisation” (Communications Chemistry, 2025).

Columns and labels:
Experiment in all cases: log2 ratio of Biotin-Ahx-Ub-VS probe labelling (compound/DMSO); higher = less target engagement, active = hit call of the paper (q ≤ 0.05, log2 ratio ≤ -1)
Conditions in all cases: treatment time: 3 h
[1] = compound: CCC1N(CCc2sccc12)C(=O)CCl
Method in brief: (§1)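 Compound at 50 or 200 µM, or DMSO, was applied for 3 h in triplicate to HEK293T lysate (495 µg per sample, Tris/CHAPS/IGEPAL buffer with protease inhibitors), after which Biotin-Ahx-Ub-VS was added at 0.5 µM final for 1 h. The labelled DUBs were pulled down with NeutrAvidin, digested with LysC and trypsin, and run by diaPASEF LC-MS/MS. Ratios are averaged base-two logs of compound over DMSO from median-normalised label-free quantities by unpaired t-test, counting only proteins with at least 2 unique peptides.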

[2] = compound: CN1c2ccccc2C(CS1(=O)=O)NC(=O)CCl
Method in brief: as §1

[3] = compound: Cl.ClCC(=O)N1CCc2ncncc2C1
Method in brief: as §1

[4] = compound: Cl.Cn1ncc2C(CCCc12)NC(=O)CCl
Method in brief: as §1

[5] = compound: ClCC(=O)NC1CCOc2ccccc12
Method in brief: as §1

[6] = compound: ClCC(=O)NC1CCCc2ccccc12
Method in brief: (§2)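 Spectronaut label-free, global-median-normalised protein quantities underlie these values, which are average ratios of compound to vehicle from an unpaired t-test. They are reported as log2 and include only proteins identified by two or more unique peptides. Samples of HEK293T lysate (495 µg) were treated in triplicate with a compound concentration series or vehicle for 3 h, then labelled with Biotin-Ahx-Ub-VS at 0.5 µM final for 1 h before NeutrAvidin enrichment, LysC and trypsin digestion, and diaPASEF LC-MS/MS.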

[7] = compound: ClCC(=O)N[C@@H]1CCCc2ccccc12
Method in brief: as §2

[8] = compound: ClCC(=O)N[C@H]1CCCc2ccccc12
Method in brief: as §2

[9] = compound: CCC1N(CCc2cc(OC)c(Cl)cc12)C(=O)CCl
Method in brief: as §1

[10] = compound: CCCC1N(CCc2cc(OC)c(OC)cc12)C(=O)CCl
Method in brief: as §1

Measured: log2 ratio of Biotin-Ahx-Ub-VS probe labelling

OTUD4 (UniProt Q01804)
Chain of UniProt Q01804 (Q01804 whole entry): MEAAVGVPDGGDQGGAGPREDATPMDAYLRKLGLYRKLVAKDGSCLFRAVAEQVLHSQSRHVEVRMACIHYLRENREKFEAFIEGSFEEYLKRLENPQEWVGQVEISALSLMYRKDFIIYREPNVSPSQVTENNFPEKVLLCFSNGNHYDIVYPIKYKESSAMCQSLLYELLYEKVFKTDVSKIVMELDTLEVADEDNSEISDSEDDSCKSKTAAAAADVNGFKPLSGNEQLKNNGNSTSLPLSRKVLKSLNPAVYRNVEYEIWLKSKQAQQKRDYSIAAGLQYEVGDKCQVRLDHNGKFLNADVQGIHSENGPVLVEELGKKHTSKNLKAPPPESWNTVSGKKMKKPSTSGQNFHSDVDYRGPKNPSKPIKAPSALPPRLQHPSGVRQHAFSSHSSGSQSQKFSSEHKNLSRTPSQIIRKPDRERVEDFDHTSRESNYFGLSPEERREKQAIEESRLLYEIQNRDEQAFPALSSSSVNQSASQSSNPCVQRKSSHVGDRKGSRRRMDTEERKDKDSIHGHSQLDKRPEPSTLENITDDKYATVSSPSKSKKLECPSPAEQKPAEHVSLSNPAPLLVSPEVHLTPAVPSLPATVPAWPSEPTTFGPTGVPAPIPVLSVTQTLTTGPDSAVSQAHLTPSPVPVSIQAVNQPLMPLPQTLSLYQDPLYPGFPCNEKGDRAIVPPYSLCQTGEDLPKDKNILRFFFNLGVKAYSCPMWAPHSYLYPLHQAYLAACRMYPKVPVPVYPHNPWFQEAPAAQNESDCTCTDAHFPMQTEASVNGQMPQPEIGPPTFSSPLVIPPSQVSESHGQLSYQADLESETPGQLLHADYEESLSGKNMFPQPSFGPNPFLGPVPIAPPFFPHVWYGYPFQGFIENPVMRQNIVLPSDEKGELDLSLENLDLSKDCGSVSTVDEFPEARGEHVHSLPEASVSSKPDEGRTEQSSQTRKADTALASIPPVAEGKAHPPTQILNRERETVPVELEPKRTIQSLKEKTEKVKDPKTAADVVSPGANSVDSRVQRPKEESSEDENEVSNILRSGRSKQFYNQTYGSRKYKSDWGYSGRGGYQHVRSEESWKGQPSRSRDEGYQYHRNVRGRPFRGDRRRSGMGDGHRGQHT
active: [2]; compound concentration: 200uM -1.51 | [4]; compound concentration: 200uM -1.46 | [5]; compound concentration: 200uM -1.33 | [6]; compound concentration: 50uM -1.21 | [6]; compound concentration: 100uM -1.92 | [6]; compound concentration: 200uM -2.86 | [7]; compound concentration: 100uM -1.39 | [7]; compound concentration: 200uM -2.13 | [8]; compound concentration: 50uM -1.41 | [8]; compound concentration: 100uM -2.07 | [8]; compound concentration: 200uM -2.61 | [9]; compound concentration: 200uM -1.4
inactive: [1]; compound concentration: 50uM -0.293 | [1]; compound concentration: 200uM -0.576 | [2]; compound concentration: 50uM -0.595 | [3]; compound concentration: 50uM -0.152 | [3]; compound concentration: 200uM -0.671 | [4]; compound concentration: 50uM -0.813 | [5]; compound concentration: 50uM -0.624 | [6]; compound concentration: 0.78uM -0.158 | [6]; compound concentration: 1.56uM -0.085 | [6]; compound concentration: 3.13uM -0.223 | [6]; compound concentration: 6.25uM -0.319 | [6]; compound concentration: 12.5uM -0.411 | [6]; compound concentration: 25uM -0.655 | [7]; compound concentration: 0.78uM -0.206 | [7]; compound concentration: 1.56uM -0.14 | [7]; compound concentration: 3.13uM -0.152 | [7]; compound concentration: 6.25uM -0.172 | [7]; compound concentration: 12.5uM -0.352 | [7]; compound concentration: 25uM -0.535 | [7]; compound concentration: 50uM -0.958 | [8]; compound concentration: 0.78uM -0.176 | [8]; compound concentration: 1.56uM -0.178 | [8]; compound concentration: 3.13uM -0.176 | [8]; compound concentration: 6.25uM -0.252 | [8]; compound concentration: 12.5uM -0.529 | [8]; compound concentration: 25uM -0.893 | [9]; compound concentration: 50uM -0.491 | [10]; compound concentration: 50uM -0.395 | [10]; compound concentration: 200uM -0.505

OTUB1 (UniProt Q96FW1)
Chain of UniProt Q96FW1 (Q96FW1 whole entry): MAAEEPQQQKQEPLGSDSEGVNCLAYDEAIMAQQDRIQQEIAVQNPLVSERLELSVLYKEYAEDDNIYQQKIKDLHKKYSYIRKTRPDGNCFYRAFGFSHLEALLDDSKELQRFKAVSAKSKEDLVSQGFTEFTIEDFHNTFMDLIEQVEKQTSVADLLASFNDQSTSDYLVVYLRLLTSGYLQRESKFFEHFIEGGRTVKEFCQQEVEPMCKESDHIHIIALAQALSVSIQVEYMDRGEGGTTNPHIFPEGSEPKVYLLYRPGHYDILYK
inactive: [1]; compound concentration: 50uM -0.117 | [1]; compound concentration: 200uM -0.154 | [2]; compound concentration: 50uM -0.275 | [2]; compound concentration: 200uM -0.196 | [3]; compound concentration: 50uM -0.211 | [3]; compound concentration: 200uM -0.426 | [4]; compound concentration: 50uM 0.106 | [4]; compound concentration: 200uM -0.247 | [5]; compound concentration: 50uM -0.281 | [5]; compound concentration: 200uM -0.037 | [6]; compound concentration: 0.78uM -0.196 | [6]; compound concentration: 1.56uM -0.0742 | [6]; compound concentration: 3.13uM -0.226 | [6]; compound concentration: 6.25uM -0.309 | [6]; compound concentration: 12.5uM -0.314 | [6]; compound concentration: 25uM -0.147 | [6]; compound concentration: 50uM -0.404 | [6]; compound concentration: 100uM -0.172 | [6]; compound concentration: 200uM -0.492 | [7]; compound concentration: 0.78uM 0.0648 | [7]; compound concentration: 1.56uM -0.00906 | [7]; compound concentration: 3.13uM -0.216 | [7]; compound concentration: 6.25uM -0.197 | [7]; compound concentration: 12.5uM -0.122 | [7]; compound concentration: 25uM -0.199 | [7]; compound concentration: 50uM -0.236 | [7]; compound concentration: 100uM -0.0374 | [7]; compound concentration: 200uM -0.142 | [8]; compound concentration: 0.78uM -0.244 | [8]; compound concentration: 1.56uM -0.103 | [8]; compound concentration: 3.13uM -0.28 | [8]; compound concentration: 6.25uM -0.301 | [8]; compound concentration: 12.5uM -0.188 | [8]; compound concentration: 25uM -0.119 | [8]; compound concentration: 50uM -0.16 | [8]; compound concentration: 100uM -0.00187 | [8]; compound concentration: 200uM -0.123 | [9]; compound concentration: 50uM 0.198 | [9]; compound concentration: 200uM -0.422 | [10]; compound concentration: 50uM -0.107 | [10]; compound concentration: 200uM -0.0707

USP54 (UniProt Q70EL1)
Chain of UniProt Q70EL1 (Q70EL1 whole entry): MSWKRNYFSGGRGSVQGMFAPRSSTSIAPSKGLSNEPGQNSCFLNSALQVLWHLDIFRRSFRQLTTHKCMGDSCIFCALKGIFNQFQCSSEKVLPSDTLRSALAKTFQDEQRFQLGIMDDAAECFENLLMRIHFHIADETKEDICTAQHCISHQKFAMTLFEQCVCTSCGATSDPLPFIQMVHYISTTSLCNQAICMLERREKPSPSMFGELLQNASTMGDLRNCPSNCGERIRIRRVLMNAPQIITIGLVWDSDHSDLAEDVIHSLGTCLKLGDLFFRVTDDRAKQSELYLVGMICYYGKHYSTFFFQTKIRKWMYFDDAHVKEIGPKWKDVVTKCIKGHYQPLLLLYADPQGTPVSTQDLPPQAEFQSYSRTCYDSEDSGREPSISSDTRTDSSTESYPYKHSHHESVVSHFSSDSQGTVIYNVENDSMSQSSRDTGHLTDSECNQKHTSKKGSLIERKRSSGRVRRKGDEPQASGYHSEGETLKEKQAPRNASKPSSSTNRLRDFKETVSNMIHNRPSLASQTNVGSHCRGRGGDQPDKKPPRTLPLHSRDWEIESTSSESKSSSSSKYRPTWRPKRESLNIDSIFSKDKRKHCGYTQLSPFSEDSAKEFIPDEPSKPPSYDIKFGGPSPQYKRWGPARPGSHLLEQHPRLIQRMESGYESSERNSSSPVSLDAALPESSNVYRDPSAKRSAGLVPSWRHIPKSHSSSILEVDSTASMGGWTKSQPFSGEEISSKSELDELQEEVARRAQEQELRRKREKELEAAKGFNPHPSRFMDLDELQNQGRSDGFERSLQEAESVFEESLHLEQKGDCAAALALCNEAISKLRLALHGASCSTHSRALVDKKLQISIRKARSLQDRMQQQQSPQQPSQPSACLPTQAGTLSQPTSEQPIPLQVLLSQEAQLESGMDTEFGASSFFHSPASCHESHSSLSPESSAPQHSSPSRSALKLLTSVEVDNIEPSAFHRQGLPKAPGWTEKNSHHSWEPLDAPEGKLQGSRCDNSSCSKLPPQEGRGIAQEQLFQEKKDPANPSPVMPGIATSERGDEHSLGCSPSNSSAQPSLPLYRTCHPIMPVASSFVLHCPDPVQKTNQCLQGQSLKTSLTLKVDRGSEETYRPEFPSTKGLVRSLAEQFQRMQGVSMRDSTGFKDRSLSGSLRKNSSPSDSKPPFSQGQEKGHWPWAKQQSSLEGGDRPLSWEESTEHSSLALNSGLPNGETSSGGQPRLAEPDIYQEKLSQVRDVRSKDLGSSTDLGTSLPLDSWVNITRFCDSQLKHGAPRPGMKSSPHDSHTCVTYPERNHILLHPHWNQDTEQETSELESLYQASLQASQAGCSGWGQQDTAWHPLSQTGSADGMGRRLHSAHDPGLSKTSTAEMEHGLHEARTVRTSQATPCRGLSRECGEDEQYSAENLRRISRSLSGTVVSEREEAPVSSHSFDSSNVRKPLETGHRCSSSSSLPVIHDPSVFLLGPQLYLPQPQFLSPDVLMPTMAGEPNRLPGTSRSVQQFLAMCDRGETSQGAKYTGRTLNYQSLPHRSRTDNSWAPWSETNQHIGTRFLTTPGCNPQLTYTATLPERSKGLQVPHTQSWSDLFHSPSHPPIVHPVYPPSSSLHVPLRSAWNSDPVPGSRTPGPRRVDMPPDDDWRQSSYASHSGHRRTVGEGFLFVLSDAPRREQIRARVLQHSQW
active: [3]; compound concentration: 200uM -1.09 | [4]; compound concentration: 200uM -2.4 | [6]; compound concentration: 6.25uM -1.2 | [6]; compound concentration: 12.5uM -1.06 | [8]; compound concentration: 1.56uM -1.07 | [10]; compound concentration: 200uM -2.42
inactive: [1]; compound concentration: 50uM 0.403 | [1]; compound concentration: 200uM -0.685 | [2]; compound concentration: 50uM 0.55 | [2]; compound concentration: 200uM -0.727 | [3]; compound concentration: 50uM 0.0984 | [4]; compound concentration: 50uM 0.166 | [5]; compound concentration: 50uM -0.806 | [5]; compound concentration: 200uM -0.859 | [6]; compound concentration: 0.78uM -0.349 | [6]; compound concentration: 1.56uM -0.87 | [6]; compound concentration: 3.13uM -0.672 | [6]; compound concentration: 25uM -0.646 | [6]; compound concentration: 50uM -0.519 | [6]; compound concentration: 100uM -0.598 | [6]; compound concentration: 200uM -0.947 | [7]; compound concentration: 0.78uM 0.232 | [7]; compound concentration: 1.56uM -0.0979 | [7]; compound concentration: 3.13uM -0.457 | [7]; compound concentration: 6.25uM -0.449 | [7]; compound concentration: 12.5uM -0.888 | [7]; compound concentration: 25uM 0.0566 | [7]; compound concentration: 50uM -0.582 | [7]; compound concentration: 100uM -0.163 | [7]; compound concentration: 200uM -0.256 | [8]; compound concentration: 0.78uM 0.15 | [8]; compound concentration: 3.13uM -0.564 | [8]; compound concentration: 6.25uM -0.753 | [8]; compound concentration: 12.5uM -0.0765 | [8]; compound concentration: 25uM -0.601 | [8]; compound concentration: 50uM -0.182 | [8]; compound concentration: 100uM 0.38 | [8]; compound concentration: 200uM -0.201 | [9]; compound concentration: 50uM -0.125 | [9]; compound concentration: 200uM -0.766 | [10]; compound concentration: 50uM -0.559

USP5 (UniProt P45974)
Chain of UniProt P45974 (P45974 whole entry): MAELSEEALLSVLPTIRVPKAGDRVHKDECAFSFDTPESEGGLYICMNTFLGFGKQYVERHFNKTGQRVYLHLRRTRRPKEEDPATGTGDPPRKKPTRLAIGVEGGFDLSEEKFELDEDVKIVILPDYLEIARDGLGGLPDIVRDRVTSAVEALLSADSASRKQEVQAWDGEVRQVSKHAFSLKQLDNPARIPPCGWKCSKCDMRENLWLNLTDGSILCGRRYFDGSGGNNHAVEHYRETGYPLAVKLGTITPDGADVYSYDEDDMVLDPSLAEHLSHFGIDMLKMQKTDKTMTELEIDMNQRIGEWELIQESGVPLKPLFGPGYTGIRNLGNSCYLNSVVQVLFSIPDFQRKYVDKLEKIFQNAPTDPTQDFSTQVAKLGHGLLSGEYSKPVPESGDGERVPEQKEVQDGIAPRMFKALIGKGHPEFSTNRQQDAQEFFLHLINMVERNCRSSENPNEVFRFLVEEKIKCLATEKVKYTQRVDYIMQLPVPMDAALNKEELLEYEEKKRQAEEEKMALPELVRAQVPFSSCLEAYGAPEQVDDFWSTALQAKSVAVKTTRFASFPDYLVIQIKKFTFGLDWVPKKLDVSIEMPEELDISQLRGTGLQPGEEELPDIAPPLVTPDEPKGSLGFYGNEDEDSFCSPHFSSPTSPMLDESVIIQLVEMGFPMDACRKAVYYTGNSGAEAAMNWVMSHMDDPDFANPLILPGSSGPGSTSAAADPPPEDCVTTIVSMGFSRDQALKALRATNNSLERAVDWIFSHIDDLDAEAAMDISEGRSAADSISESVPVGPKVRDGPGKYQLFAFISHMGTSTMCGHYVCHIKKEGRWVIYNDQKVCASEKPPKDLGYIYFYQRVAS
inactive: [1]; compound concentration: 50uM 0.107 | [1]; compound concentration: 200uM 0.165 | [2]; compound concentration: 50uM -0.0432 | [2]; compound concentration: 200uM -0.0749 | [3]; compound concentration: 50uM 0.179 | [3]; compound concentration: 200uM -0.233 | [4]; compound concentration: 50uM 0.122 | [4]; compound concentration: 200uM -0.00464 | [5]; compound concentration: 50uM 0.209 | [5]; compound concentration: 200uM 0.107 | [6]; compound concentration: 0.78uM -0.0702 | [6]; compound concentration: 1.56uM -0.0265 | [6]; compound concentration: 3.13uM -0.189 | [6]; compound concentration: 6.25uM -0.131 | [6]; compound concentration: 12.5uM -0.157 | [6]; compound concentration: 25uM -0.19 | [6]; compound concentration: 50uM -0.0861 | [6]; compound concentration: 100uM -0.067 | [6]; compound concentration: 200uM -0.0831 | [7]; compound concentration: 0.78uM -0.209 | [7]; compound concentration: 1.56uM -0.162 | [7]; compound concentration: 3.13uM -0.139 | [7]; compound concentration: 6.25uM -0.155 | [7]; compound concentration: 12.5uM -0.0604 | [7]; compound concentration: 25uM -0.131 | [7]; compound concentration: 50uM -0.159 | [7]; compound concentration: 100uM -0.0875 | [7]; compound concentration: 200uM -0.125 | [8]; compound concentration: 0.78uM -0.109 | [8]; compound concentration: 1.56uM -0.17 | [8]; compound concentration: 3.13uM -0.185 | [8]; compound concentration: 6.25uM -0.0549 | [8]; compound concentration: 12.5uM -0.103 | [8]; compound concentration: 25uM -0.119 | [8]; compound concentration: 50uM -0.0192 | [8]; compound concentration: 100uM -0.093 | [8]; compound concentration: 200uM -0.184 | [9]; compound concentration: 50uM 0.0912 | [9]; compound concentration: 200uM -0.014 | [10]; compound concentration: 50uM -0.158 | [10]; compound concentration: 200uM -0.268
